In PubChem BioAssay (EPA / NIEHS):
Calls of active or inactive are those of the source. The calls were made as follows: active = hit-call score of the fitted dose curve at least 0.9, where 1 is the maximum; inactive = score below 0.9.

read-out: Cyclin D1 (CCND1), CCND1 (gene 595); experiment: LTEA_HepaRG_CCND1: Life Technologies and Expression Analysis (LTEA) Assay for Cyclin D1 (CCND1) using HepaRG (AID 2283451); conditions: mRNA level, 48 h; actives raise or lower the signal;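 as to AC50: differentiated human HepaRG liver cells in serum-free induction medium; TaqMan qRT-PCR transcript level normalised to ACTB GAPDH and POLR2A housekeeping genes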
Summary of the method: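 HepaRG plated 48 h, medium switched to serum-free induction medium, chemicals added in duplicate (top 100 uM, half-log steps, 0.5% DMSO) for 48 h, cells lysed, RNA measured by TaqMan qRT-PCR.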

| Compound | outcome | AC50 |
| --- | --- | --- |
| OCCCl | inactive |  |
| CCNS(=O)(=O)C(F)(F)C(F)(F)C(F)(F)C(F)(F)C(F)(F)C(F)(F)C(F)(F)C(F)(F)F | inactive |  |
| COC(=O)Nc1nc2ccccc2[nH]1 | inactive |  |
| O=Cc1ccco1 | inactive |  |
| CCCCC(CC)COC(=O)c1ccc(C(=O)OCC(CC)CCCC)c(C(=O)OCC(CC)CCCC)c1 (stereo not drawn) | inactive |  |
| CCCCCCCCn1sccc1=O |  | 83.7 µM (active) |
| CC(C)(C)OOC(=O)c1ccccc1 | inactive |  |
| c1ccc2c(c1)oc1ccccc12 | inactive |  |
| COc1cc(C=O)cc2c1[C@H](COC(N)=O)[C@]1(OC(C)=O)ON2C[C@H]2[C@@H]1N2C(C)=O |  | 50 µM (active) |
| CCN(CC)CCO | inactive |  |
| ClC1=C(Cl)C2(Cl)C3C(Cl)C=CC3C1(Cl)C2(Cl)Cl (stereo not drawn) |  | 18.4 µM (active) |
| CCC[CH2][Sn]([Cl])([CH2]CCC)[CH2]CCC |  | 81.2 µM (active) |
| CN(C)[C@@H]1C(=O)C(C(N)=O)=C(O)[C@@]2(O)C(=O)C3=C(O)c4c(O)cccc4[C@@](C)(O)[C@H]3C[C@@H]12 | inactive |  |
| ClCCOCCCl | inactive |  |
| Clc1ccc(C(c2ccc(Cl)cc2)C(Cl)Cl)cc1 | inactive |  |
| N#CC(Br)Br | inactive |  |
| CC(O)CCO (stereo not drawn) | inactive |  |
| C1=Cc2cccc3cccc1c23 | inactive |  |
| CCCSC(=O)N(CCC)CCC | inactive |  |
| OCCOCCO | inactive |  |
| Clc1ccc(Cl)c(Cl)c1 | inactive |  |
| CC(C)(OOC(C)(C)c1ccccc1)c1ccccc1 | inactive |  |
| Clc1ccccc1Cl | inactive |  |
| C[N+](C)(C)CC1CO1 (stereo not drawn) | inactive |  |
| COC(=O)c1ccccc1N | inactive |  |
| CN(C)C(=O)Nc1ccc(Cl)cc1 | inactive |  |
| [O-][Cl+]O | inactive |  |
| CCCCOC(=O)c1ccccc1C(=O)OCc1ccccc1 | inactive |  |
